Experimental data as given in PubChem BioAssay (Tox21).
A number with no mark means an inactive call. Inconclusive results are not listed. Entries that show only a call come without a potency. Activity calls are given as the source filed them. Unless noted, calls follow the shape of the dose curve; as a rule, active = well fitted curve in the direction sought with a large enough effect in the repeat runs; inconclusive = weak or mixed curves; inactive = no such curve, though single readings can be large; an effect the other way counts as inactive or inconclusive.

Key:
[1] = qHTS assay to identify small molecule antagonists of the estrogen related receptor (ERR) signaling pathway from Tox21 library - cell viability counter screen (AID 1224834); also: nearly all actives have a fitted effect of over 30% in size
In short: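 In this quantitative HTS format, ERR cells receive compounds in DMSO and are incubated for 17.5 h at 37 C. Live-cell protease activity is then detected with CellTiter-Fluor.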

[2] = qHTS assay to identify small molecule antagonists of the constitutive androstane receptor (CAR) signaling pathway - cell viability counter screen (AID 1224837); also: nearly all actives have a fitted effect of over 45% in size
In short: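 In quantitative HTS format, compounds at 15 concentrations were applied to HepG2 cells double-transfected with hCAR and CYP2B6-2.2kb under 50 nM CITCO stimulation; live-cell protease activity was read after 23 hr via CellTiter-Fluor.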

[3] = qHTS assay to identify small molecule antagonists of the estrogen related receptor signaling pathway with the pleiotropic PPARgamma coactivator (PGC) from Tox21 10K library - cell viability counter screen (AID 1224840; active = well fitted cell-killing curve with a large enough effect in the repeat runs, not every such curve was filed as active; also: nearly all actives have a fitted effect of over 40% in size)
In short: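 Viability counter screen, PGC/ERR cells: 17.5 h compound exposure at 37 C, CellTiter-Fluor fluorescence endpoint.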

[4] = molecular target: Thyrotropin receptor (Homo sapiens) (UniProt P16473); assay: qHTS assay to identify small molecule agonists of the thyroid stimulating hormone receptor (TSHR) signaling pathway (AID 1224843; calls by dose curve; also: nearly all actives have a fitted effect of over 45% in size)
Chain of Thyrotropin receptor (Homo sapiens) (P16473 whole entry, looked up): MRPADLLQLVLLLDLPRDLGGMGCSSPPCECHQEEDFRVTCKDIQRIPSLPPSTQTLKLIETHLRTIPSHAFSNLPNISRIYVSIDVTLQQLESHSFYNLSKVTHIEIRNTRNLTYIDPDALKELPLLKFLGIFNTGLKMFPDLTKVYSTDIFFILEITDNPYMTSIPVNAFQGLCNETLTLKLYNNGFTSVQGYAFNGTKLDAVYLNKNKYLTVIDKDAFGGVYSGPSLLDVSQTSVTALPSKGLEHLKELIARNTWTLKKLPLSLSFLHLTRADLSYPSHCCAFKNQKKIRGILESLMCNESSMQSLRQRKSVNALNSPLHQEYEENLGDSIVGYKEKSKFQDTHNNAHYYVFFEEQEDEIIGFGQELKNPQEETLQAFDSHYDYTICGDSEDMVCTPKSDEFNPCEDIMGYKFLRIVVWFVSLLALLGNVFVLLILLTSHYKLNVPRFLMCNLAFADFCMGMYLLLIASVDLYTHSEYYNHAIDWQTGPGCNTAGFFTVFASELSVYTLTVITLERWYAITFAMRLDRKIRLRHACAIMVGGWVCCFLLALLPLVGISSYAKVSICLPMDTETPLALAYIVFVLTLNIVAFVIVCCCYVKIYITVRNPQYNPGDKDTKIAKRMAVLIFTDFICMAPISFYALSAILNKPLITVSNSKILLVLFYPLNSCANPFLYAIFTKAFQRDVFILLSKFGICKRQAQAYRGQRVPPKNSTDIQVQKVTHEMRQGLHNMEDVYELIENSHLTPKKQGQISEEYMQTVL
In short: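 Agonist activity read as cAMP rise via d2/cryptate HTRF competition, 1 h room-temperature detection, in HEK293 cells expressing TSHR. Fifteen-point titrations, each run in triplicate, with a 30 min room-temperature incubation beforehand.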

[5] = qHTS assay to identify small molecule agonists of the hypoxia (HIF-1) signaling pathway - cell viability counter screen (AID 1224844; calls by dose curve; also: nearly all actives have a fitted effect of over 50% in size)
In short: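 Same wells as the HIF-1 reporter screen; ME-180 cells carrying HRE-bla, 17 hr treatment at 37C; CellTiter-Glo luminescence read after 30 min at room temperature.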

[6] = qHTS assay to identify small molecule agonists of H2AX (AID 1224845; active = well fitted activation curve with a large enough effect in the signal ratio in the repeat runs, not every such curve was filed as active; the % refers to the signal ratio)
In short: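 Phospho-H2AX Ser139 measured by HTRF (ex 320 nm; em 665 and 620 nm) after 24 hr antibody incubation. Compounds, 15 concentrations, 0.76% DMSO, were applied to CHO-K1 cells for 3hr at 37C before lysis.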

[7] = qHTS assay to identify small molecule agonists of the hypoxia (HIF-1) signaling pathway (AID 1224846; active = well fitted activation curve with a large enough effect in the signal ratio in the repeat runs, not every such curve was filed as active; the % refers to the signal ratio)
In short: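 In ME-180 cells bearing an HRE-bla construct, 17 h treatment with DMSO-dissolved compounds at 37C was followed by CCF4-AM loading to quantify reporter induction.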

[8] = qHTS assay to identify small molecule agonists of H2AX - cell viability counter screen (AID 1224847; calls by dose curve; also: top concentration of the series differs between compounds; nearly all actives have a fitted effect of over 30% in size)
In short: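 Wild-type CHO-K1 cells (10% FBS medium) were plated overnight at 37C, exposed to compounds at 15 concentrations for 3 hr at 37C (0.76% DMSO final), and viability was read as CellTiter-Glo luminescence after 30 min at room temperature.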

[9] = qHTS RealTime-Glo MT Cell Viability Assay in HepG2 cells - 24 hour (AID 1224867); also: nearly all actives have a fitted effect of over 50% in size
In short: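 HepG2 cells were seeded at 600 cells/well together with NanoLuc luciferase and a cell-permeant prosubstrate, preincubated 5 h at 37 C/5% CO2, then pin-dosed with compounds in DMSO. Nonlytic luminescence from viable cells was read at each time point.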

[10] = qHTS RealTime-Glo MT Cell Viability Assay in HEK293 cells - 32 hour (AID 1224868); also: nearly all actives have a fitted effect of over 50% in size; also: potency is read from the fitted curve at half-maximal effect
In short: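 HEK293 cells were seeded at 600 cells/well together with NanoLuc luciferase and cell-permeant prosubstrate, preincubated 5 h at 37 C/5% CO2, then given compound in DMSO by pintool. Luminescence from viable-cell prosubstrate reduction was read repeatedly over 40 h.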

[11] = A CellTox Green Cytotoxicity Assay to monitor cytotoxicity in HEK293 cells - 0 hour (AID 1224869); also: nearly all actives have a fitted effect of over 50% in size
In short: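 Homogeneous no-lysis format: HEK293 cell suspension mixed with CellTox Green reagent, seeded, incubated 5 h at 37 C/5% CO2, then dosed by pintool with compound in DMSO.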

[12] = molecular target: Luciferin 4-monooxygenase (Photinus pyralis) (UniProt P08659); assay: qHTS assay to identify small molecule inhibitors of firefly luciferase (AID 1224835); also: nearly all actives have a fitted effect of over 25% in size
Chain of Luciferin 4-monooxygenase (Photinus pyralis) (P08659 whole entry, looked up): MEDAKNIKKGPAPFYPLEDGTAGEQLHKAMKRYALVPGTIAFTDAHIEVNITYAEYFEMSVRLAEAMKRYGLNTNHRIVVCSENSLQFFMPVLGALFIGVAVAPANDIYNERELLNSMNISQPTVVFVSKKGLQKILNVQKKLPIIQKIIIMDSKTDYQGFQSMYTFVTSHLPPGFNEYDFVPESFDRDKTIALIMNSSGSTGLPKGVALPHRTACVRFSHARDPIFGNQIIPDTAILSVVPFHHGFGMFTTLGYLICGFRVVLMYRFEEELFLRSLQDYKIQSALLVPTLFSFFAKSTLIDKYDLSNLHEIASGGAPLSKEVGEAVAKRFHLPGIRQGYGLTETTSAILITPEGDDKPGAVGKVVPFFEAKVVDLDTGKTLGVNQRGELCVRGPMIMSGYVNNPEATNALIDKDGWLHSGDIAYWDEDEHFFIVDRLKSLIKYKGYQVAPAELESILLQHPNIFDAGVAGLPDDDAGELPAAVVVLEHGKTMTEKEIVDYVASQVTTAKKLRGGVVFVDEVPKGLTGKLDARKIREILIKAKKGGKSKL
In short: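 Inhibition of purified Photinus luciferase is measured by luminescence. Substrate levels (D-luciferin, ATP) sit at their KM values. Each compound is tested in a concentration series.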

[13] = qHTS assay to identify small molecule agonists of the constitutive androstane receptor (CAR) signaling pathway - cell viability counter screen (AID 1224836); also: nearly all actives have a fitted effect of over 45% in size
In short: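 HepG2 cells stably carrying hCAR and a CYP2B6-2.2kb reporter were plated 4 h, then given compounds at 15 concentrations plus PK11195 (final 0.75 uM). After 23 h at 37 C, viability was read by CellTiter-Fluor fluorescence.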

[14] = molecular target: Nuclear receptor subfamily 1 group I member 3 (Homo sapiens) (UniProt Q14994); assay: qHTS assay to identify small molecule agonists of the constitutive androstane receptor (CAR) signaling pathway (AID 1224839);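 also: HepG2 cells stably carrying human CAR and a CYP2B6 luciferase reporter; nearly all actives have a fitted effect of over 15% in size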
Chain of Nuclear receptor subfamily 1 group I member 3 (Homo sapiens) (Q14994 whole entry, looked up): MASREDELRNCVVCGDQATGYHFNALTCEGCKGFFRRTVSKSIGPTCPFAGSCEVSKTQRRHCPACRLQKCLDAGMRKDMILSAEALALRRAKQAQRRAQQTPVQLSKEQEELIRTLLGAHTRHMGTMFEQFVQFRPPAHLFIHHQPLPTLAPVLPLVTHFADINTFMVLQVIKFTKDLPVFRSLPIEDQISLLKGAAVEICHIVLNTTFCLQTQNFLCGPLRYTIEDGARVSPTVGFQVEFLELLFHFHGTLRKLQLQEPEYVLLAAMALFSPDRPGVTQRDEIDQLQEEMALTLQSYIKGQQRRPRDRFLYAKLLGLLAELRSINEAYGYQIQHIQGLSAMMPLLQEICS
In short: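 HepG2 cells stably expressing hCAR and a CYP2B6-2.2kb luciferase reporter were treated with compounds at 15 concentrations plus 0.75 uM PK11195 (final) for 24 h at 37 C; luminescence was read after ONE-Glo addition.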

[15] = qHTS assay to identify small molecule antagonists of the estrogen related receptor signaling pathway with the pleiotropic PPARgamma coactivator (PGC) from Tox21 10K library (AID 1224841; call rule not given here)
In short: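 In the PGC/ERR line, DMSO solutions of test chemicals are pin-delivered to 2,000 cells/well six hours after dispensing. Following eighteen hours' incubation, One-Glo reagent is added and luminescence recorded.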

[16] = qHTS assay to identify small molecule agonists of the estrogen related receptor signaling pathway with the pleiotropic PPARgamma coactivator (PGC) from Tox21 10K library (AID 1224842); also: nearly all actives have a fitted effect of over 15% in size
In short: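 Luminescence from One-Glo (30 min, room temperature) measured after PGC/ERR cells had 18 h at 37 C with pinned compound (23 nL in DMSO). Cells had been seeded at 2,000 per well and pre-incubated 6 h.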

[17] = qHTS assay to identify small molecule antagonists of the estrogen related receptor (ERR) signaling pathway from Tox21 library (AID 1224848); also: nearly all actives have a fitted effect of over 50% in size
In short: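 Luciferase luminescence (ONE-Glo, 30 min room temperature) was the read-out. Cells of the NTP-supplied ERR line, 2,000 per well, were given 6 h at 37 C before compound addition in DMSO and 18 h exposure at 37 C.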

[18] = qHTS assay to identify small molecule agonists of the estrogen related receptor (ERR) signaling pathway from Tox21 library (AID 1224849; calls by dose curve; also: nearly all actives have a fitted effect of over 15% in size); conditions: ERR reporter cell line, ONE-Glo luciferase, 18 h; at 92.4 µM (top of the series) unless noted
In short: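 Reporter cells (ERR, NTP source) treated with Tox21 10K compounds 18 h, 37 C. Readout: ONE-Glo luminescence, 30 min RT.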

[19] = molecular target: Nuclear receptor subfamily 1 group I member 3 (Homo sapiens) (UniProt Q14994); assay: qHTS assay to identify small molecule antagonists of the constitutive androstane receptor (CAR) signaling pathway (AID 1224838); also: nearly all actives have a fitted effect of over 40% in size
In short: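 CITCO-stimulated (50 nM final) HepG2 cells stably transfected with hCAR and CYP2B6-2.2kb luciferase were exposed to compounds at 15 concentrations for 24 h at 37 C/5% CO2. A luciferase reagent was added and luminescence recorded after 30 min.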

Row | Structure (SMILES) | Potency [1] | Potency [2] | outcome [3] | Potency [4] | outcome [5] | outcome [6] | outcome [7] | Potency [8] | outcome [9] | Potency [10] | outcome [11] | Potency [12] | Potency [13] | Potency [14] | Potency [15] | outcome [16] | Potency [17] | activity change, positive = activation [18] | outcome [19]
1 | O=C(NCCc1c[nH]c2ccccc12)c1cccnc1 | inactive | inactive | inactive | inactive | inactive | inactive | inactive | inactive | inactive | inactive | inactive |  |  |  |  |  |  |  | 
2 | O=C1c2ccccc2C(=O)N1CCl |  | inactive | inactive |  | inactive | inactive | inactive | inactive | inactive | inactive | inactive | inactive | inactive | inactive | inactive | inactive | inactive | 0.282% | 
3 | CC(C)C(=O)OCCc1ccccc1 | inactive | inactive | inactive | inactive | inactive | inactive | inactive | inactive | inactive | inactive | inactive |  | inactive |  |  |  |  |  | 
4 | CC(CN)CC(C)(C)CCN (stereo not drawn) |  | inactive | inactive | inactive | inactive | inactive | inactive | inactive | inactive | inactive | inactive | inactive | inactive | inactive |  |  |  |  | 
5 | O=C(NCC(O)CO)c1c(I)c(C(=O)NCC(O)CO)c(I)c(N(CCO)C(=O)CO)c1I (stereo not drawn) | inactive | inactive | inactive | inactive | inactive | inactive |  | inactive | inactive | inactive | inactive |  |  | inactive |  |  | inactive | 5.02% [at 42.5 µM] | 
6 | CCCCCCCCCCl | inactive |  | inactive | inactive | inactive | inactive | inactive | inactive | inactive | inactive | inactive |  | inactive |  | inactive | inactive | inactive | 2.84% | 
7 | Cc1ccc2ccc(Cl)cc2n1 | inactive | inactive | inactive | inactive | inactive | inactive | inactive | inactive | inactive | inactive | inactive |  |  | inactive |  |  |  |  | 
8 | Cc1cc(NC(=O)C2=C(O)c3ccccc3S(=O)(=O)N2C)no1 | inactive | inactive |  | inactive | inactive |  |  | inactive | inactive | inactive | inactive |  | inactive |  |  |  |  |  | 
9 | CCCCCCOc1ccccc1C(N)=O | inactive | inactive | inactive | inactive |  | inactive | inactive | inactive | inactive | 16.9 µM (active) | inactive |  | inactive |  |  |  |  |  | 
10 | CCCCN |  | inactive | inactive |  | inactive | inactive |  | inactive | inactive | inactive | inactive | inactive | inactive | inactive | inactive | inactive | inactive | 3.11% [at 42.5 µM] | inactive
